An excerpt weighted towards active compounds, which were near 1.6% of everything screened.
PLK1 inh – blocks human PLK1 kinase activity; recombinant PLK1 kinase, TR-FRET peptide phosphorylation; 97,000 tested, 0.53% active; P53350; inhibition, % at 10 µM;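 active = inhibition of 50% or more in the single-concentration screen; inactive = inhibition below 50%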
Target sequence (P53350 whole entry, looked up): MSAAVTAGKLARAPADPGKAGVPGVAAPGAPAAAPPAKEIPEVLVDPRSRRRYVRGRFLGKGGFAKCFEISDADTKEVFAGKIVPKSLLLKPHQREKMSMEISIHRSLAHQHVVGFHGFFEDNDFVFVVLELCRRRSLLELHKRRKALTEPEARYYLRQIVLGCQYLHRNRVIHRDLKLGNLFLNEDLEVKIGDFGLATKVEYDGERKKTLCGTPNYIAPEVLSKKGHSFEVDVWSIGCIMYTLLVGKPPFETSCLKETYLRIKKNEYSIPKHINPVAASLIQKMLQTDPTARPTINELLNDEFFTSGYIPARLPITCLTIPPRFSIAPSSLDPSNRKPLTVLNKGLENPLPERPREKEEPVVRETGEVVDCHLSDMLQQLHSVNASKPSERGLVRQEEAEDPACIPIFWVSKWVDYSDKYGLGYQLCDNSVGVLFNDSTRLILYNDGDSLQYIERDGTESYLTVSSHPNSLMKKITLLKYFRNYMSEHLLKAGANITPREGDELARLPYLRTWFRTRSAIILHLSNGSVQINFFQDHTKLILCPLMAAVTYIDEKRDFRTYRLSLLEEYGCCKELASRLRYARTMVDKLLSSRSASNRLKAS
Pyk2 oligo antag – Pyk2 (human) oligomerization antagonism; Q293 cells, Pyk2 FERM NanoBiT luminescence; hits give low values; 99,000 tested, 0.83% active; z-score (the deposit names both 25 µM and 10 µM); Q14289;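 active = Z-score of -3 or lower, scaled per plate to the spread of control and sample wells; inactive = z-score above -3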;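 note: negative z-score means lost luminescence so less FERM oligomerization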
sEH activator – increases human soluble epoxide hydrolase activity; P34913; purified human sEH enzymatic activity, activator screen; activation, % at 2 µM; 91,000 tested, 0.04% active; AID 717; in the data active = activation above about 37%
sEH inhibitor – blocks human soluble epoxide hydrolase activity | 91,000 tested, 0.34% active | P34913 | inhibition, % at 2 µM | recombinant human sEH enzymatic activity assay; in the data active = inhibition above about 80%
PLK1 PBD inh – Plk1 (human) PBD binding inhibition; inhibition, %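 (tested at about 20 µM)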; P53350; Plk1 PBD phosphopeptide binding, fluorescence polarization; 97,000 tested, 0.13% active; AID 693; in the data active = inhibition above about 34%, passing the limit was not always enough
Numbers stand for hits; . = inactive; / = no result given.

SMILES	PLK1 inh	Pyk2 oligo antag	sEH activator	sEH inhibitor	PLK1 PBD inh
Cc1sc2nc(CN(Cc3cccs3)C(=O)NC3CCCCC3)[nH]c(=O)c2c1C	57.2	.	.	.	.
CC1=C(C(=O)OC(C)C)C(c2cccs2)C(C(=O)OC(C)C)=C(C)N1	/	.	/	/	/
CCCc1cc(-c2nc(N)ncc2-c2ccc3c(c2)OCCCO3)c(O)cc1OC	.	-3.1	.	.	.
CN1C(=O)C2(C(C#N)=C(N)Oc3n[nH]c(-c4ccc(Cl)cc4)c32)c2ccccc21 (stereo unspecified)	.	-3	.	.	.
C=CCNC(=S)N/N=C/c1ccc(-c2cc(Cl)ccc2Cl)o1	.	-3.43	.	.	.
CCC(=O)N1CCN(c2ccc(NC(=O)c3cc4ccccc4o3)cc2Cl)CC1	.	-3.1	.	.	.
O=c1nc(-c2ccccc2)c2ccccc2[nH]1	60.3	.	.	.	.
CC1(C)CC(=O)C=C(NCC2CCCO2)C1 (stereo unspecified)	.	.	.	.	.
Brc1ccccc1OCCCn1cnc2ccccc21	.	-3.92	.	.	.
Cc1ccccc1-c1nc(CN2CCC(C(=O)NCCC3=CCCCC3)CC2)c(C)o1	.	.	.	93	.
Cc1ccccc1Oc1ccc(S(=O)(=O)NCCC(=O)O)cc1	.	-3.5	/	/	.
CC(NC(=O)NC12CC3CC(CC(C3)C1)C2)C1CCCO1 (stereo unspecified)	.	.	.	90	.
Cc1[nH]nc2c1C(c1ccsc1)C(C#N)=C(N)O2 (stereo unspecified)	52	.	.	.	.
COc1ccc(C(=O)/C=C\N2CCOCC2)cc1	.	.	.	.	.
C=CCn1c(SCC(=O)Nc2sccc2C#N)nc2sc(C)c(C)c2c1=O	.	.	.	.	.
Cc1ccc(S(=O)(=O)/N=C2/C=C(Sc3ncn[nH]3)C(=O)c3ccccc32)cc1	/	-3.2	/	/	/
CCOC(=O)N1CCN(C(=O)c2ccc(CN(c3ccccc3)S(C)(=O)=O)cc2)CC1	.	.	/	/	.
CCOCCCNC(=O)C1CCC(CNS(=O)(=O)c2cccc3nsnc23)CC1 (stereo unspecified)	/	.	/	/	/
CC(CCc1ccco1)NC(=O)CSc1cc(=O)n(C)c2ccccc12 (stereo unspecified)	.	.	.	.	.
N#C/C(=C\Nc1ccccc1O)c1nc2ccccc2o1	/	-3.35	/	/	/
O=C(Nc1ccc(N2CCN(C(=O)c3ccccc3)CC2)c(Cl)c1)c1ccco1	.	.	.	.	.
CCCn1c(=O)n(C)c(=O)c2c(SCC(=O)NCc3ccco3)nc(C3CC3)nc21	.	.	.	.	.
Cc1cc(C(=O)OCC(=O)NCCCN2CCCC2=O)c2ccccc2n1	.	.	/	/	.
Cc1nc2ccc(NC(=O)C3CCN(S(=O)(=O)c4cccs4)CC3)cc2s1	53.5	.	.	.	.
COc1cccc(-c2nnc3n2N=C(c2cc(OC)ccc2OC)CS3)c1	.	.	.	.	.
SMILES	PLK1 inh	Pyk2 oligo antag	sEH activator	sEH inhibitor	PLK1 PBD inh
COc1cccc(-c2nn(-c3ccccc3)cc2C(=O)Nc2nccs2)c1	.	-3.6	.	.	.
CCc1ccc(NS(=O)(=O)c2ccc(OC)c(C)c2)cc1	.	-3.3	.	.	.
Cc1ccc(-n2nnnc2SCC(=O)NCCC2=CCCCC2)c(C)c1	.	.	.	82	.
COc1ccccc1NC(=O)Cn1nc(-c2ccc(Cl)cc2)c2ccccc2c1=O	.	.	.	.	.
CCCCCCc1cc2cc(-c3nnc(-c4ccccc4O)o3)c(=O)oc2cc1O	/	.	/	/	/
COc1cc(S(=O)(=O)N2CCN(c3ccc(F)cc3)CC2)ccc1Cl	.	-3.3	/	/	.
O=C(Nc1ccccc1N1CCOCC1)c1ccccc1NS(=O)(=O)c1ccc(F)cc1	.	.	.	.	.
CC(C)(C)c1cnnn1-c1ccc(NC(=O)c2ccc(Br)o2)cc1	.	.	.	.	.
O=C(NCCN=C1NS(=O)(=O)c2ccccc21)c1ccncc1	.	.	.	.	.
COc1ccc(CN2C(=O)[C@@H]3C(c4ccc(F)cc4)=NO[C@@H]3C2=O)cc1	.	.	37.5	.	.
COc1cc(C2CC(=O)c3cnc(N)nc3C2)cc(OC)c1OC (stereo unspecified)	.	.	.	.	.
CCc1ccc(-c2nc(CN3CCCC(C(=O)O)C3)c(C)o2)cc1 (stereo unspecified)	.	/	.	.	.
On1c2c(c3c4nonc4ccc31)CCCC2	50.9	/	.	.	.
CCCCn1nc(NC(=O)c2cccs2)c2cc3ccccc3nc21	.	-3.1	/	/	.
Cn1c(=O)c2c(nc(NCc3ccco3)n2C)n(C)c1=O	.	.	.	.	.
COc1cc2c(cc1OC)C1=C(C#N)CC/C(=N\S(=O)(=O)c3ccccc3)N1CC2	61.4	/	/	/	.
COc1ccc(-c2cc(C3CCN(c4ccc(C(C)=O)cc4[N+](=O)[O-])CC3)[nH]n2)cc1	.	-3.2	.	.	.
CCOC(=O)c1ccc(N2C(=O)c3n[nH]c(C)c3C2c2cccnc2)cc1 (stereo unspecified)	.	-3.79	.	.	.
CCN(CC)S(=O)(=O)c1cccc(C(=O)NCCc2ccccc2)c1	.	.	.	81.3	.
COc1ccc(C2CC(c3ccc(OC)cc3)n3nc(NC(=O)c4ccco4)nc3N2)cc1 (stereo unspecified)	.	-3.79	.	.	.
CN1C(=O)c2cccc(NC(=O)CCc3ccccc3)c2C1=O	.	/	.	.	.
Cc1nn(C(C)C(=O)N2CCc3ccccc32)c(C)c1[N+](=O)[O-] (stereo unspecified)	.	.	.	.	.
C/C(CCc1ccc2c(c1)OCO2)=N\N=C1\NC(=O)CC(C(=O)Nc2ccc(Cl)cc2)S1 (stereo unspecified)	.	.	.	.	.
COc1ccc(C(=O)NCC2OCCc3ccccc32)c(O)c1 (stereo unspecified)	.	.	.	.	.
O=C(NCCC1=CCCCC1)C1CCCN(c2nc3ccccc3o2)C1 (stereo unspecified)	.	.	.	96	.
SMILES	PLK1 inh	Pyk2 oligo antag	sEH activator	sEH inhibitor	PLK1 PBD inh
N#Cc1ccccc1Sc1ccccc1C(=O)Nc1ccc(Br)cc1	.	-3.49	.	.	.
COc1ccccc1C(=O)Nc1cc(Cl)ccc1O	/	.	/	/	/
COc1ccccc1N1CCN(C(c2ccccc2)c2nnnn2CCc2ccccc2)CC1 (stereo unspecified)	.	.	.	.	.
CC(C)N(Cc1nc(-c2ccc(Cl)cc2)no1)C(=O)CCCN1C(=O)c2ccccc2C1=O	53.8	/	/	/	.
CC(=O)C(N=Nc1ccccc1)(Sc1nnc(-c2ccccc2)n1-c1ccccc1)C(C)=O	.	-3.06	.	.	.
CC(=O)n1cc(C(C[N+](=O)[O-])SCCN)c2ccccc21 (stereo unspecified)	.	.	/	/	.
CC(Sc1ccc(Cl)cc1)C(=O)Nc1ccc(S(=O)(=O)N2CCOCC2)cc1 (stereo unspecified)	.	.	.	.	.
